# Pf growth 48h: Primary qHTS for delayed death inhibitors of the malarial parasite plastid, 48 hour incubation; actives 5.9% (n = 310,000); P. falciparum luciferase growth in erythrocytes, 48 h; Potency, µM (series often up to 28.7 µM), for inactives: top-dose activity change, negative = inhibition, most hits filed as inhibitors; also: potency is read from the fitted curve at half-maximal effect
#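 Luciferase-expressing parasites in RBCs, 2% Hct / 0.1% parasitemia final; RPMI 1640 + 0.5% Albumax; 37 C, 5% CO2, one generation; luminescence read-out, lower signal = inhibition.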
# Pf growth 96h: Primary qHTS for delayed death inhibitors of the malarial parasite plastid, 96 hour incubation; P. falciparum luciferase reporter growth, 96 h; Potency, µM (doses to about 28.7 µM), inactives show at the highest dose activity change, negative = inhibition, most hits filed as inhibitors; actives 6.9% (n = 320,000); also: potency is read from the fitted curve at half-maximal effect
#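 Delayed-death screen, second-generation endpoint: infected erythrocytes, 2% hematocrit, 0.05% parasitemia final; 96 hours at 37 C, 5% CO2; luciferase detection reagent; luminescence decrease equals reduced growth.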
# HCV inhibitor: qHTS Assay for Inhibitors of Hepatitis C Virus (HCV); Huh7.5.1 HCVcc-Cre infection, luciferase reporter, 44 h; Potency, µM (doses to about 41.8 µM), without a hit: top-dose activity change, negative = inhibition, usual class: inhibitors; actives 3.4% (n = 340,000); AID 651820, 2012; also: potency is read from the fitted curve at half-maximal effect
#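 Luciferase read-out (15 sec integration) after a 15 min room-temperature substrate step quantifies HCVcc-Cre infection. Cells, 1,000 per well, had compound added 4 h post-plating, then virus at ~0.5 moi, and were cultured 44 h.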
# HCMV antiviral: qHTS Assay for inhibitors of the human cytomegalovirus (HCMV) | HFF cells, HCMV-luciferase reporter, 72 h; hits give low values | activity change, negative = inhibition, % at 57.5 µM | actives 4.5% (n = 410,000) | AID 1259415, 2018; in the data active = activity change below about -60%; inconclusive = no clear call, values can overlap the other calls; inactive = above about -39%
#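 Cell-based, HFFs, 1000 cells/well, 16 h 37C; cpds in DMSO + HCMV-luc, MOI 1 PFU/cell; 72 h 37C; OneGlo luminescence after 5 min RT; norm. to buffer vs Salinomycin 10uM.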
# * = called active by the depositor; ? = inconclusive; nt = not tested or not shown; + = active, no number; ! = not active in a repeat; [ ] = remark or other dose. The list is not random: actives were taken first. Their share in the collection is about 13%. Unless noted, calls follow the shape of the dose curve; as a rule, active = well fitted inhibition curve with a large enough effect; inconclusive = small, poorly fitted or top-dose-only effect, or another doubt; inactive = no such curve, though single readings can be large or run the other way. % is scaled to controls: 0 for no effect and ±100 for the full control effect.
SMILES,Pf growth 48h,Pf growth 96h,HCV inhibitor,HCMV antiviral
N#Cc1c2c(c(N3CCN(c4ccccn4)CC3)n3c1nc1ccccc13)CCC2,nt,0.13µM*,nt,nt
Cn1cc(/C=C(\C#N)C(=O)Nc2ncc(Cc3cccc(Cl)c3)s2)c2ccccc21,15%,?,-17%,nt
O=C(NCc1cccs1)c1ccc2c(=O)n3nc(Nc4ccccc4)sc3nc2c1,nt,nt,nt,-4
Cc1ccccc1C1=NOC2CN(C(=O)COc3ccccc3)CC12 (stereo unspecified),nt,nt,nt,-23
Cc1ccc(-c2noc(-c3nnn(CC(=O)Nc4cc(Cl)ccc4C)c3N)n2)cc1,nt,nt,nt,19
CCCN1C(C(=O)c2ccccc2)=C(OC(=O)c2ccc(F)cc2)c2ccccc2S1(=O)=O,nt,nt,nt,-90*
CCCCNC(=O)CCCN1C(=O)c2ccccc2Sc2ncccc21,nt,nt,nt,-10
Cc1ccc(C(=O)c2oc3ccccc3c2NC(=O)COc2ccc(C(C)(C)C)cc2)cc1,nt,nt,nt,-7
Cc1ccc(NS(=O)(=O)c2cccc3nsnc23)cc1C,0%,4.1µM*,11%,-38
CC(=O)NC12CC3CC(C1)CC(C(=O)N1CCN(S(=O)(=O)c4cccc(C(F)(F)F)c4)CC1)(C3)C2,13µM*,?,20%,?
COc1cc(/C=N/NC(=O)c2cccc(S(=O)(=O)N3CCOCC3)c2)cc(OC)c1O,-11%,3%,-10%,35
Cc1nn(C)c2c1c(-c1ccccc1)cc(=O)n2Cc1ccccc1Cl,nt,nt,nt,-17
Cn1cc(C(=O)c2ccc(Cl)cc2Cl)cc1C(=O)N/N=C(\N)COc1ccccc1,?,nt,-23%,-24
COc1cccc(C(=O)C2CCCN(Cc3cccc(-n4nc(C)cc4C)c3)C2)c1 (stereo unspecified),?,?,35µM*,6
COc1ccc(-c2sc3ccccc3c2/C=C/c2ccncc2)cc1,nt,nt,7.1µM*,26
CN(C(=O)COC(=O)Cc1c(F)cccc1Cl)c1c(N)n(Cc2ccccc2)c(=O)[nH]c1=O,?,12%,-19%,5
COC(=O)C1=C(C#N)NC(C)=C(C(=O)OC(C)C)C1c1cccc([N+](=O)[O-])c1 (stereo unspecified),7.6µM*,1.2µM*,nt,nt
COc1cccc(CNC(=O)c2cc(C)nc3c2c(C)nn3-c2cccc(F)c2)c1,nt,nt,nt,15
Cc1ccc(-n2ncc3c(NCc4cccnc4)ncnc32)c(C)c1,?,?,10µM*!,?
CCOc1ccc(CCN2C(=O)C(=O)N([C@H](CCCN(C)Cc3ccccc3)CNCc3ccccc3)C[C@@H]2C(C)C)cc1,9.3µM*,3.7µM*,nt,nt
CCc1nn2c(=O)c(S(=O)(=O)Nc3ccc(OC)c(Cl)c3)c(C)nc2s1,nt,nt,nt,-14
CCc1ccc(CNCCc2ccccc2F)cc1,22%,79%,-14%,-72*
CS(=O)(=O)Nc1cccc(C2=NN(S(C)(=O)=O)C(c3ccc4c(c3)OCO4)C2)c1 (stereo unspecified),37%,2.3µM*,-12%,80
COc1ccc(N(C)S(=O)(=O)c2ccc3c(c2)CCN3C(=O)C2CC2)c(OC)c1,-6%,4.1µM*,?,-12
CCOc1cc(C=NNC(=O)c2cccc(S(=O)(=O)N3CCCC3)c2)ccc1O,nt,nt,-17%,0
SMILES,Pf growth 48h,Pf growth 96h,HCV inhibitor,HCMV antiviral
Cc1nnc(N2CCC(C(=O)NC3CCCCC3)CC2)c2nn(-c3ccc(Cl)cc3)c(C)c12,nt,nt,nt,-3
CCOC(=O)/C(=C\c1ccccc1)C(=O)c1cc(C(C)=O)c(Nc2ccccc2)s1,nt,?,7.1µM*,-105*
CSc1ccc(CN(C)Cc2cc(=O)oc3c(C)c(C)ccc23)cc1,?,-16%,?,-31
CCOc1cc(N2CCOCC2)c(OCC)cc1NC(C)C(=O)N1CCC(C)CC1 (stereo unspecified),10µM*,?,8%,-30
O=C(CSc1oc(-c2ccccc2)nc1S(=O)(=O)c1ccccc1)NCC1CCCO1 (stereo unspecified),?,5%,?,-9
CCN(c1ccccc1)S(=O)(=O)c1ccc(N2CCN(c3ccccc3O)CC2)nc1,6.6µM*,9.3µM*,?,7
COc1ccc(-c2ocnc2C(=O)NCc2nn(-c3ccccc3)nc2C)cc1,-6%,6%,2.5µM*,?
CN1C(=O)Cc2cc(S(=O)(=O)N3CCOCC3)ccc21,-8%,4.7µM*,3%,5
O=Cc1cn(Cc2ccccc2F)c2ccccc12,6%,-29%,15%,-92*
S=C(NCCc1ccccc1)N1CCN(C(c2ccccc2)c2ccccc2)CC1,9.3µM*,?,?,3
Cc1cc2nc(/C=C/c3nc4cc(C)c(C)cc4[nH]3)[nH]c2cc1C,0.47µM*,0.33µM*,-5%,20
COc1cc(O)c(C(CCN2CCCC2)c2cc(OC)c(OC)c(OC)c2)c(OC)c1 (stereo unspecified),4.1µM*,2.9µM*,3%,1
CCN(CCn1cccn1)C(=O)c1cccc(OC2CCN(S(C)(=O)=O)CC2)c1,88%,10µM*,-15%,5
Cc1ccc(C)c(CN2C(=O)CSc3ccc(C(=O)NCc4ccc(F)cc4)cc32)c1,nt,nt,nt,9
Cn1cc(C(=O)c2ccc(Cl)cc2)cc1-c1nc2ccccc2n1C,?,nt,25µM*,-69*
CC1=C(C(=O)Nc2ccccc2)C(c2ccco2)C(C#N)=C(SCC(=O)Nc2cccc(C)c2C)N1 (stereo unspecified),2.6µM*,?,?,-10
Cc1ccc(/C=C/c2nc3ccccc3n2S(=O)(=O)c2cccc(Cl)c2)cc1,nt,nt,nt,-82*

# From PubChem
